From PubChem
Rows were chosen to be rich in hits. Some 2% of all compounds tested hit in one or more screens of this group.
UHRF1 binding – human UHRF1 methylated DNA binding inhibitors. UHRF1 binding to methylated oligo, TR-FRET. inhibition, % at 4.4 µM. 370,000 compounds, 0.75% hits. AID 687016; in the data active = inhibition above about 21%;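 also: UHRF1 SRA domain binding a hemimethylated CpG hairpin DNA probe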
TCR CD3 inh – human TCR-CD3 binding inhibition; inhibition, % at 9.4 µM; 360,000 compounds, 0.37% hits; TAMRA-labeled TCR probe fluorescence, biochemical; AID 651800; in the data active = inhibition above about 19%;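 also: recombinant mutant TCR 2C K166C tagged with TAMRA read by polarization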
LEDGF integ inh – blocks HIV-1 LEDGF/p75-dependent DNA integration | TR-FRET IN-LEDGF/p75 DNA integration, Eu/Cy5 | 370,000 compounds, 0.64% hits | inhibition, % at 3.7 µM;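 active = inhibition above the screen-wide mean plus 3 SD, cut at about 13% in these data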;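 also: signal is the Cy5 over europium emission ratio at 671 and 618 nm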
Rin1-Abl PPI inh – inhibitors of human Rin1-Abl protein interaction | 360,000 compounds, 0.4% hits | TR-FRET Rin1/Abl binding, biochemical | AID 588664 | P00519+Q13671 | inhibition, % at 7.35 µM; in the data active = inhibition above about 5%, passing the limit was not always enough
MBD2 inh – blocks human MBD2 binding to methylated DNA | Q9UBB5 | TR-FRET, MBD2 binding to methylated oligonucleotide | inhibition, % at 4.4 µM | 370,000 compounds, 0.31% hits | AID 686964; in the data active = inhibition above about 13%
Target sequence (Q9UBB5 whole entry, looked up): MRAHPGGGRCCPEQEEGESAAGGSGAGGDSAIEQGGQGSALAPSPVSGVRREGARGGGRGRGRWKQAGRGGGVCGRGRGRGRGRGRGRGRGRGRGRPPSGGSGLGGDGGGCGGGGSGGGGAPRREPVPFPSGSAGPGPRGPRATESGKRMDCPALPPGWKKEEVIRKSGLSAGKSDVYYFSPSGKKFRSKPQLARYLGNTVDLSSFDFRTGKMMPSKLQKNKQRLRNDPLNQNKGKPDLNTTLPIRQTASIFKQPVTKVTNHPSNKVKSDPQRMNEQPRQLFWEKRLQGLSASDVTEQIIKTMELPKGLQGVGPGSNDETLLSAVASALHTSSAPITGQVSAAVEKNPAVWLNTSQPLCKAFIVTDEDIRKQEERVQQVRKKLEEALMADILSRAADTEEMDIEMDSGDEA
A number is an active result; i = inactive; nt = no result given.

SMILES | UHRF1 binding | TCR CD3 inh | LEDGF integ inh | Rin1-Abl PPI inh | MBD2 inh
ON(CCc1ccncc1)Cc1ccccc1 | i | i | i | i | i
COc1ccc(-c2nnn(CC(=O)N(CCCO)C(C(=O)NC3CCCC3)c3ccncc3)n2)cc1 (stereo not drawn) | 28.1 | i | i | i | i
CCOC(=O)[C@@]12CN(C(=O)OC(C)(C)C)CC=C1N(Cc1ccc(OC)cc1)C(=O)[C@H]2CC(=O)NCCCCc1ccccc1 | i | nt | i | nt | i
COC(=O)c1ccc2nc(-c3cccc(Cl)c3)c(Cc3cccc(Cl)c3)n2c1 | 23.1 | i | i | nt | i
C=CCn1c(SCC(N)=O)nnc1-c1cnccn1 | 73.8 | i | i | i | i
CC(=O)Nc1cccc(C(=O)NNC(=O)c2ccc(NS(=O)(=O)c3cccs3)cc2)c1 | i | i | i | i | i
CCCC(=O)NC(=S)Nc1ccccc1F | i | i | i | 6.3 | i
COc1ccc(/C=N/NC(=O)c2nnn(-c3nonc3N)c2-c2cccc(OC)c2)cc1 | i | i | i | i | i
O=C(CCl)Oc1ccc2occ(C(=O)c3cccs3)c2c1 | 28.8 | i | i | i | i
O=C1c2ccccc2C(=O)C12OC2c1ccc(Cl)cc1Cl (stereo not drawn) | i | i | i | 7.2 | i
O=C(Nc1nc(Cc2ccccc2)c(Cc2ccccc2)n1Cc1ccccc1)c1ccccc1 | i | nt | i | nt | i
O=C(O)c1ccc(NS(=O)(=O)c2ccc(Cl)c(C(=O)Nc3ccccc3)c2)cc1 | 22.6 | i | i | i | i
CCCOc1ccc(N)cc1N | i | i | 37.6 | i | i
O=C(NCc1ccc(F)cc1)C1CCCN(C(=O)NCc2ccccc2)C1 (stereo not drawn) | i | i | i | i | i
CC(C)c1ccc(NC(=O)CSc2n[nH]c(=O)n2-c2cccnc2)cc1 | i | i | i | i | i
CCC[C@H]1[C@@H](OC(=O)NC(CC)CC)CC[C@@]23CCCN2C(=O)CCC[C@@H]13 | 78.3 | nt | i | nt | i
O=c1[nH]c2ccccc2c(O)c1O | i | i | i | 20.5 | i
O=C1CCCc2oc3c(c21)CCCC3 | 23.2 | i | i | i | i
O=S(=O)(Nc1ccc(-c2ccc3nncn3n2)cc1)c1cccc(F)c1 | 24 | i | i | i | i
Cc1ccc(-c2cc(C(=O)NCc3ccco3)c3ccccc3n2)o1 | i | i | 15.4 | i | i
O=C(Cc1nnc(NC(=O)c2ccccc2)s1)N/N=C/c1ccc(O)cc1 | i | i | i | i | i
CC1(c2nnnn2-c2ccc3c(c2)OCCO3)CCC(=O)N1CCCN1CCOCC1 (stereo not drawn) | i | i | i | nt | i
Cc1cccc(N=C2NC(=O)/C(=C/c3cccn3C)S2)c1C | i | i | i | i | i
CCN(CC1COc2ccccc2O1)S(=O)(=O)c1ccc(C)cc1 (stereo not drawn) | 26 | i | i | i | i
O=C(Cn1cc(C(=O)c2ccco2)c2ccccc21)NC1CC1 | i | i | i | i | i
SMILES | UHRF1 binding | TCR CD3 inh | LEDGF integ inh | Rin1-Abl PPI inh | MBD2 inh
C[C@@H](NC(=O)c1nc[nH]c1C(=O)NCc1ccccc1)c1ccccc1 | i | i | i | i | i
O=C(CCSC1=NCCCN1)c1ccc(F)cc1 | i | i | i | i | i
COc1ccc(-c2nc(=S)c3c(n2Cc2cccnc2)CC(C)(C)OC3)cc1 | 23.9 | i | i | i | i
Cc1ccc(NC(=O)/C=C/c2ccco2)cc1S(=O)(=O)N1CCCCCC1 | i | i | i | i | i
Cc1ccccc1C(=O)NCC(=O)OCC(=O)NNC(=O)c1ccccc1F | i | i | i | i | i
CN(C(=O)COC(=O)CCC(=O)c1ccc(F)cc1)C1CCCCC1 | i | i | i | i | i
Cc1cc(C)c(C)c(S(=O)(=O)N2CCN(C(=O)CNC(=O)c3ccco3)CC2)c1C | i | i | i | i | i
COc1ccccc1NS(=O)(=O)c1cccc(NC(=O)c2sc3ccccc3c2Cl)c1 | 25.9 | i | i | i | i
O=C(C[C@H]1C/C=C\CCC(=O)O[C@@H](c2ccccc2)CNC1=O)NCCO | i | i | i | i | i
CC1CCN(C(=O)COC(=O)c2ccccc2NCCO)CC1 | i | i | i | i | i
CN1OC[C@@H]2CN3C(=Nc4cc(C(F)(F)F)cc(C(F)(F)F)c4)Sc4ccccc4[C@@H]3C[C@@H]21 | i | i | i | nt | i
O=C(CCNS(=O)(=O)c1ccccc1)N1CCOCC1 | i | i | i | i | i
CSc1ccccc1C(=O)NCc1ccccc1C | 22 | i | i | i | i
COc1ccc(S(=O)(=O)N(C)C[C@H]2Oc3ccc(NC(=O)Nc4c(C)noc4C)cc3C(=O)N([C@H](C)CO)C[C@@H]2C)cc1 | i | i | i | i | i
COC(=O)c1ccc2nc(-c3ccccc3)c(Cc3ccccc3)n2c1 | i | i | i | nt | i
COc1ccccc1NC(=O)N1CCN(CCc2ccccc2)CC1 | i | i | i | i | i
COC(=O)[C@]12C=CCN1[C@@H](c1ccc(OC)c(OC)c1)c1c(c3ccccc3n1S(=O)(=O)c1ccc(C)cc1)C2 | i | nt | i | nt | i
CN1CCc2cc3c(c4c2[C@H]1[C@H](O)c1ccccc1-4)OCO3 | 35 | i | i | i | 66
Cc1ccc(C)c(CC(=O)N2CCCC(c3cc(C(=O)NCc4ccccc4)no3)C2)c1 (stereo not drawn) | i | i | i | i | i
COc1ccc(NC(=O)c2cc3ccccc3cc2OC)cc1 | i | i | i | i | i
O=C(c1ccccc1)N1CCC(=O)N1c1ccccc1 | 37 | i | i | i | i
O=C(c1ccncc1)N1CCN(S(=O)(=O)c2ccc(F)cc2)CC1 | i | i | i | i | i
CCOC(=O)C1=C(C)N(C)C(=O)NC1c1c(C)nn(-c2ccc(C)cc2)c1Cl (stereo not drawn) | 23 | i | i | i | i
CC(C)Cc1nnc(NC(=O)CCc2c[nH]c3ccccc23)s1 | 25.1 | i | i | i | i
COc1ccc2c(CC(=O)OCC(=O)Nc3sc4c(c3C#N)CCC(C)C4)coc2c1 (stereo not drawn) | 41 | i | i | i | i
SMILES | UHRF1 binding | TCR CD3 inh | LEDGF integ inh | Rin1-Abl PPI inh | MBD2 inh
COC(=O)c1ccc2nc(-c3cccc(Cl)c3)c(CC3CCCCC3)n2c1 | 21.7 | i | i | nt | i
CCc1ccc(NC(=O)CN(c2ccc3c(c2)OCO3)S(=O)(=O)c2c(C)noc2C)cc1 | 32.6 | i | i | i | i
O=C(NC1CCCCC1)NC1CCN(C(=S)NCc2ccco2)CC1 | i | i | i | i | i
Cc1ccc(NC(=O)CCNS(=O)(=O)c2ccc(Br)s2)cc1 | i | i | i | i | i
CC(C)C[C@@H]1COc2cc(NC3CC3)ccc2S(=O)(=O)N1 | 21 | i | i | nt | i
CN(C)c1cccc(NC(=O)c2cccc3c(-c4ccc(F)c(F)c4)coc23)c1 | i | i | i | i | i
COc1cc2c[n+](C)c3c4ccccc4ccc3c2cc1OC | i | i | i | i | 65.9
O=C(NC(=S)Nc1cccc(S(=O)(=O)NC2=NCCC2)c1)c1cc(-c2ccco2)nc2ccccc12 | i | i | i | i | i
O=C(Cc1ccc(F)cc1)NCCS(=O)(=O)N1CCN(c2cccc(Cl)c2)CC1 | i | i | i | i | i
O=c1cc(-c2ccc(O)cc2)oc2cc(O)c([C@@H]3O[C@H](CO)[C@@H](O)[C@H](O)[C@H]3O)c(O)c12 | i | i | i | i | i
CN(C(=O)c1cccc(NC(=O)Cc2ccc(NC(=O)C3CCCN(S(=O)(=O)c4cccc([N+](=O)[O-])c4)C3)cc2)c1)C1CCCCC1 (stereo not drawn) | i | i | i | i | i
CCOc1ncccc1C(=O)Nc1ccc(F)c(Cl)c1 | 76.2 | i | i | i | i
